miR122 inh = miR-122 inhibition in Huh7 cells | Huh7 miR-122 Renilla luciferase sensor, 48 h; neutral wells = 0, positive control = 100 | AID 602342 | actives 0.3% (n = 340,000) | activation (reporter increase), % at 12.5 µM;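 active = mean replicate activation score at least 90 and every replicate individually at or above 90; inconclusive = only one of the two criteria met; inactive = neither criterion met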;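 also: higher luciferase means less miR-122 activity so hits act as miR-122 inhibitors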
Env fusion inh = inhibitors of HIV Env-mediated cell fusion; inhibition, % at 12.3 µM; HeLa-JRFL Env/CEM21 cell fusion, luciferase; actives 1.1% (n = 360,000);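 active = mean replicate inhibition score of at least 50 and every replicate individually at or above 50; inconclusive = only one of the two criteria met; inactive = mean below 50 and not all replicates reaching 50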;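 also: 0% = plate neutral controls and 100% = maraviroc near 300 nM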
Statin myotox sup = protects C2C12 myotubes from simvastatin toxicity; rescue of ATP level, % at 7.49 µM; ATP luminescence, 48 h; scaled: DMSO 0, geranylgeraniol control 100; actives 0.78% (n = 330,000); AID 602340;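 active = mean ATP rescue above about 67%, or every replicate alone reaching that limit, limit read from the data, passing the limit was not always enough; inconclusive = no clear call, values can overlap the other calls; inactive = mean under the limit and some replicate under it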;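 also: myotubes were challenged with 10 µM simvastatin during compound exposure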
PAX8 reporter = inhibitors of PAX8 transcriptional activity in RMG-I cells; RMG-I TPO-luciferase reporter, SteadyGlo, 24 h; inhibition, % at 12.6 µM; actives 1.2% (n = 360,000); AID 652154;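 active = mean replicate inhibition at least 60% with every replicate also reaching 60%; inconclusive = only one of the two criteria is met; inactive = mean below 60% and not all replicates reaching 60%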;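 also: luciferase light reporting Pax8 driven TPO promoter activity; plate controls were median of neutral control wells for no effect and mitoxantrone controls for full effect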
EWS-Fli block = blocks EWS/Fli oncoprotein-driven transcription; AID 651661; actives 0.67% (n = 350,000); inhibition, % at 12.6 µM; A673 NR0B1-luciferase reporter, viability-normalised;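 active = mean inhibition of at least 50% after viability correction, with every replicate also passing that limit; inconclusive = mean reaches 50% but only one of two replicates passes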;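 also: firefly luciferase signal divided by Alamar Blue viability fluorescence both relative to DMSO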
GSIS activator = GLuc luminescence reporter in INS-1E cells, primary screen for activators of glucose-dependent secretion of insulin; INS-1E GLuc reporter insulin secretion, 2-3 h; activation, % at 16.6 µM; actives 0.61% (n = 370,000); AID 743287;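 active = lowest replicate activation of at least 40%, so every replicate reaches that level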;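 also: 0% = median of neutral control wells and 100% = median of IBMX positive control wells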
Starred values were filed as active, the others as inactive; ? = inconclusive; · = no result given; [ ] = dose if it differs, or a comment. Hits are enriched below; roughly 3.1% of the tested compounds scored in any of these assays.

SMILES	miR122 inh	Env fusion inh	Statin myotox sup	PAX8 reporter	EWS-Fli block	GSIS activator
O=C(NN(Cc1ccccc1)Cc1ccccc1)c1ccccc1	-3	·	4	-9	1	49*
O=C(Nc1ccncc1)Nc1cccc(Cl)c1	·	·	-11	-18	-6	-22
CCCc1nc(N)sc1C(=O)OCC	3	·	-2	·	·	112*
CCOC(=O)c1cnc(SCC(=O)Nc2cc(OC)ccc2OC)nc1N	-9	74*	10	17	·	·
Cc1cccc(-c2nc(CSCC(=O)N3CCN(c4ccccn4)CC3)c(C)o2)c1	-3	89*	5	22	·	·
C[C@@H]1CN([C@@H](C)CO)C(=O)Cc2cc(N(C)C)ccc2O[C@@H]1CN(C)Cc1ccc(C(=O)Nc2ccccc2N)cc1	138*[16.7 µM]	-267[16.7 µM]	-144	76*	?	11
NC(=O)c1ccc(Sc2nnc(-c3cccs3)n2CC2CCCO2)c([N+](=O)[O-])c1 (stereo not drawn)	5	-2	·	2	75*	8
O=C(NNc1ccccc1[N+](=O)[O-])Nc1ccc(Cl)c(Cl)c1	·	52	·	-2	-1	·
Cc1cc(-n2c(SCC(=O)NCCC3=CCCCC3)nc3n[nH]c(C)c3c2=N)ccc1Cl	45	9	-24	88*	·	-6
O=C(NC1CCC1)[C@@H]1[C@@H](CO)[C@@H]2Cn3c(ccc(-c4ccncc4)c3=O)[C@H]1N2CC1CC1	1[16.7 µM]	·	2	-3	2	27
Cc1ccc(NC(=O)CN2CCN(C(=O)C3CCCO3)CC2)c(C)c1 (stereo not drawn)	-2	5	3	14	-2	-4
C[C@@H]1CN([C@@H](C)CO)C(=O)c2cccc(NC(=O)Nc3ccccc3)c2O[C@H]1CN(C)C(=O)NC1CCCCC1	-10[16.7 µM]	·	-26	-1	2	-10
Cc1ccc(CNC(=O)CN(C2CCCCC2)S(C)(=O)=O)cc1	6	·	-16	·	·	·
O=C(C[C@@H]1CC[C@@H](NC(=O)c2cccnc2)[C@@H](CO)O1)NCc1ccncn1	·	4[16.7 µM]	-6	-8	5	17
Cc1nn2c(nc(N3CCCCC3)c3ccccc32)c1C=O	-2	-5	·	-15	8	-6
CCSc1nc(-c2ccc(OC)cc2)cc(-c2ccccc2)c1C#N	3	·	-31	·	10	·
NNC(=O)COc1cccc2cccnc12	-5	-14	122*	-2	·	·
C[C@@H]1CN([C@H](C)CO)C(=O)Cc2cc(NC(=O)NC3CCCCC3)ccc2O[C@H]1CN(C)S(=O)(=O)c1ccccc1	-1[16.7 µM]	·	24	-5	-5	-1
O=C(Nc1cccc(S(=O)(=O)Nc2ccc(Cl)cc2)c1)c1ccc(Cl)nc1	·	56*	·	18	26	-32
C[C@H](CO)N1C[C@H](C)[C@@H](CN(C)C(=O)c2ccccc2)Oc2cc(C#CC3(O)CCCC3)ccc2S1(=O)=O	10[16.7 µM]	-47[16.7 µM]	-19	·	0	-11
CC(=O)Nc1cccc(-c2ccnc3c2CC(C)(C(=O)Nc2ccc(F)c(Cl)c2)O3)c1 (stereo not drawn)	-2	-17	11	30	13	-16
C=C1SC(=Nc2ccccc2Cl)N(C(=O)c2sc3ccccc3c2Cl)C1(C)C	·	11	·	-29	-16	13
Cc1ccc(S(=O)(=O)N(C)C[C@@H]2Oc3ccc(NC(=O)Nc4ccc5c(c4)OCO5)cc3C(=O)N([C@H](C)CO)C[C@@H]2C)cc1	-1[16.7 µM]	60*[16.7 µM]	-84	-24	10	-20
CCCNC(=O)N(C)C[C@@H]1Oc2cc(C3=CCCCC3)ccc2S(=O)(=O)N([C@H](C)CO)C[C@H]1C	5[16.7 µM]	-23[16.7 µM]	-32	-45	0	-3
O=C(Cn1nnc(-c2ccncc2)n1)N(C1CCCCC1)C1CCCCC1	-3	·	124*	·	·	·
SMILES	miR122 inh	Env fusion inh	Statin myotox sup	PAX8 reporter	EWS-Fli block	GSIS activator
CN(C(=O)c1cnc(N2CCN(c3ncccn3)CC2)c2ccccc12)c1ccc(Cl)cc1	0	·	-10	·	·	-53
N#CCCn1cc(/C=C(\C#N)c2nc3ccccc3s2)c(-c2ccc(F)cc2)n1	-10	-72	-11	-5	·	50*
CCOc1ccc2oc(C(=O)N(C)CCc3ccc(OC)c(OC)c3)c(C)c2c1	8	-22	21	-4	0	50*
COc1ccc(S(=O)(=O)Nc2ccc3c(c2)CC(=O)N([C@H](C)CO)C[C@H](C)[C@@H](CN(C)C(=O)Nc2ccc(C(F)(F)F)cc2)O3)cc1	-1[16.7 µM]	25[16.7 µM]	-3	-2	9	-8
COc1ccc(NC(=O)N[C@@H]2CC[C@H](CCNC(=O)Nc3cc(F)ccc3F)O[C@H]2CO)cc1	·	·	6	·	·	-19
COc1ccc(S(=O)(=O)Nc2ccc3c(c2)CC(=O)N([C@@H](C)CO)C[C@H](C)[C@@H](CN(C)S(C)(=O)=O)O3)cc1	3[16.7 µM]	3[16.7 µM]	7	6	-9	14
Cn1sc2ccccc2c1=O	-1	-16	32	4	19	12
COc1ccc(NC(=O)CC2C(=O)NCCN2C(=O)c2ccc(Cl)cc2)cc1 (stereo not drawn)	0	-1	101*	-6	3	·
Cc1ccsc1C1Nc2ccc3ncccc3c2C2=C1C(=O)CC(C)(C)C2 (stereo not drawn)	95*	50	32	·	·	-35
CCCCN(C)C(=O)C(Cc1ccccc1)NS(=O)(=O)c1ccc2c(c1)CCC(=O)N2 (stereo not drawn)	-1	67*	-4	-9	6	4
COc1ccc(CN(C)C[C@H]2Oc3ccc(NC(=O)CCC(F)(F)F)cc3CC(=O)N([C@H](C)CO)C[C@@H]2C)cc1	-6[16.7 µM]	3[16.7 µM]	22	9	-1	-15
CC(C)NC(=O)Nc1ccc2c(c1)C(=O)N([C@@H](C)CO)C[C@@H](C)[C@H](CN(C)C(=O)Nc1ccc(C(F)(F)F)cc1)OCCCC[C@H](C)O2	-7[16.7 µM]	19[16.7 µM]	·	16	4	-11
CN(C)CCCN(C(=O)c1cc2cc([N+](=O)[O-])ccc2s1)c1nc2cc3c(cc2s1)OCCO3	·	87*	11	·	52*	-11
CN1C(=O)c2cc(NC(=O)c3cscn3)ccc2OC[C@H]2O[C@H](CC(=O)N3CCCCC3)CC[C@H]21	2[16.7 µM]	8[16.7 µM]	-2	0	-3	0
C=C(CN(C)C)C(=O)c1ccc(C)cc1C	-4	-5	·	85*	73*	-32
O=c1cc(O)n(-c2ccccc2)c(=S)[nH]1	-7	·	-4	·	·	·

Assay outcomes (PubChem)
